Records with an inconclusive call do not appear. Calls of active or inactive are those of the source. Unless noted, the call rests on the fitted dose curve; in most records, active means well fitted inhibition curve with a large enough effect; inconclusive means small, poorly fitted or top-dose-only effect; inactive means flat fitted curve, though single readings scatter.

Consider four compounds from PubChem BioAssay (NCATS).

The nature of assay [1]: P-glycoprotein substrates identified in KB-8-5-11 adenocarcinoma cell line, qHTS therapeutic library screen (AID 1346987). Further: nearly all actives have a fitted effect of over 65% in size. Further: potency means the concentration at half of the fitted maximal effect. In a few lines:
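Steps: plate 500 KB-8-5-11 cells/well in DMEM + 10% FCS (colchicine removed); pin compounds in dose-response; incubate 72 h, 37 degree C, 5% CO2; add CellTiter-Glo, 5 min; read luminescence.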
In general terms: In qHTS, concentration-response curves come from the screen itself.

Assay [2] deals with Calcium and integrin-binding protein 1 (Homo sapiens) (UniProt Q99828). As to the kind of experiment: Primary qHTS for Identification of Calcium Integrin Binding Protein 1 (CIB1) Competitor (AID 1508620).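 Further: GST tagged CIB1 binding a fluorescein labelled alphaIIb integrin peptide tracer; top concentration of the series differs between compounds; on the % scale 0 is the no-effect control and ±100 the full control effect.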 A digest of the protocol: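 Fluorescence polarization competition: CIB1-GST (1 uM final) preincubated with compound 15 min at room temperature, then FITC-labeled alphaIIb peptide (100 nM final) added for another 15 min. Polarization read at Ex 480/Em 540.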

Assay [3] has as its target Glutathione peroxidase 1 (Homo sapiens) (UniProt P07203). Briefly: Primary qHTS Assay for Inhibitors of Recombinant Selenoprotein Glutathione Peroxidase 1 (GPX1) (AID 1845191). Further: nearly all actives have a fitted effect of over 65% in size. A digest of the protocol:
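Recombinant GPX1 (10 nM final) was preincubated with compound for 30 min at room temperature, then reacted with 1 mM GSH, 0.5 mM CHP, 0.5 mM NADPH and 100 nM glutathione reductase; NADPH fluorescence (340/450 nm) was read at 0 and 15 min.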

The nature of assay [4]: Primary qHTS for inhibitors of nuclear receptor binding SET domain protein 2 (NSD2) in an isogenic RCH-ACV NSD2 p.E1099K mutant (9B) (AID 1645876). Further: potency means the concentration at half of the fitted maximal effect; nearly all actives have a fitted effect of over 70% in size.
The nature of assay [5]: qHTS drug screen for cell cycle checkpoint inhibitors in PARPi-resistant BRCA-mutant ovarian cancer cell lines. (AID 1963452; calls by dose curve). The following applies: PEO1/OlaR viability, CellTiter-Glo luminescence, 96 h, stronger effect = lower value. A digest of the protocol:
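PEO1, PEO4 and PEO1/OlaR ovarian cancer cells, 600 per well, exposed 96 h at 37C to a dilution series. Viability read by CellTiter-Glo luminescence, normalized to DMSO and empty wells; activity summarized as Z-AUC.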

Chain of Glutathione peroxidase 1 (Homo sapiens) (P07203 whole entry, looked up): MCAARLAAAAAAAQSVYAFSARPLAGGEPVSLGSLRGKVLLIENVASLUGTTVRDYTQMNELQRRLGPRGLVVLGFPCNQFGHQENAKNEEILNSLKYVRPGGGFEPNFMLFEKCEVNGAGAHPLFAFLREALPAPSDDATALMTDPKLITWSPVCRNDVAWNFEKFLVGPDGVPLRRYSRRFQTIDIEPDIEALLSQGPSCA
Chain of Calcium and integrin-binding protein 1 (Homo sapiens) (Q99828 whole entry, looked up): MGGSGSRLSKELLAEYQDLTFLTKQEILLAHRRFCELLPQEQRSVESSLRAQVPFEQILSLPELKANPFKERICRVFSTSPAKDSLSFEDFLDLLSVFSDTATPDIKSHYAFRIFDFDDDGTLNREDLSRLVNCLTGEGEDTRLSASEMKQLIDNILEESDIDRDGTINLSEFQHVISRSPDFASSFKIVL

In the case of `COc1cc(Br)c(C[N+]2(CCOCCC3CCC4CC3C4(C)C)CCOCC2)cc1OC` (stereo unspecified), in assay [1], the Potency result is “inactive”.

For `Cc1ccc(NS(=O)(=O)c2cc3c(cc2N[C@@H](C)CO)NC(=O)CC3)cc1Cl`, the Potency result in assay [1] was “inactive”. Moreover, the outcome in assay [2] was inactive.

On to `O=C1NCCCc2c1oc1ccc(O)cc21`, for which the Potency entry in assay [1] and in assay [3] was “inactive” throughout.

For `CN[C@@H]1C[C@H]2O[C@@](C)([C@@H]1OC)n1c3ccccc3c3c4c(c5c6ccccc6n2c5c31)C(=O)N[C@H]4O`, the Potency in assay [1] was 841 nM (active); in assay [4] it was 21.5 nM (active). The outcome in assay [3] is “inactive [at 9.52 µM]”. The Z-AUC in assay [5] was -0.878 (inactive); in assay [5] (measured here: PEO1 parental Z-AUC) it was -0.367; in assay [5] (measured here: PEO4 Z-AUC), -0.638.
